Assay [1] can be described thus: NCI Yeast Anticancer Drug Screen. Data for the rad50 strain (AID 155).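 Further: 0% = growth of vehicle-only cultures of the same strain.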 To be noted: S. cerevisiae rad50 strain growth inhibition; at 50.0 µM; stronger effect = higher value. The procedure, abridged:
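Readout: growth inhibition relative to vehicle-treated cultures. Compound exposure was carried out in a genetically defined yeast strain deficient in DNA damage repair.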

A short description of assay [2]: NCI Yeast Anticancer Drug Screen. Data for the mec2-1 strain (AID 157). The following applies: S. cerevisiae mec2-1 strain, at 50.0 µM, stronger effect = higher value. Summed up: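 Mutant yeast (mec2-1) grown with compound; growth inhibition relative to vehicle control reported.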
The nature of assay [3]: NCI Yeast Anticancer Drug Screen. Data for the sgs1 mgt1 strain (AID 161).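 Further: 0% = growth of cultures given vehicle only.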 The following applies: S. cerevisiae sgs1 mgt1 strain, at 50.0 µM, stronger effect = higher value. The procedure, abridged:
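This yeast growth screen uses a strain with defined DNA-repair lesions; compound-treated growth is compared with vehicle-treated growth.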

Assay [4] in a line: NCI Yeast Anticancer Drug Screen. Data for the cln2 rad14 strain (AID 165).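 Further: 0% = growth equal to vehicle treated cultures.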 The following applies: S. cerevisiae cln2 rad14 strain, at 50.0 µM, stronger effect = higher value. Summed up:
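Readout is yeast growth inhibition versus vehicle-treated controls, using a strain with cln2 and rad14 alterations exposed to compound.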

Assay [5] is described as follows: NCI Yeast Anticancer Drug Screen. Data for the bub3 strain (AID 167). The following applies: S. cerevisiae bub3 mutant strain, at 50.0 µM, stronger effect = higher value. Summed up:
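Readout: yeast growth inhibition, expressed relative to vehicle-only wells. The test organism is a mutant strain from a panel with lesions in DNA repair or checkpoint genes.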

A short description of assay [6]: NCI Yeast Anticancer Drug Screen. Data for the mlh1 rad18 strain (AID 175). To be noted: S. cerevisiae mlh1 rad18 strain growth inhibition; at 50.0 µM; stronger effect = higher value. Summed up: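 Genetically defined yeast (DNA repair-deficient) exposed to compounds; growth inhibition determined relative to vehicle.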

For 21 compounds, growth inhibition results are on record in PubChem BioAssay (NCI).

Molecules are shown by their SMILES. Compounds without any hit were thinned out: in the full panel of roughly 79,000, 15% have a hit. Values without a mark were called inactive. Calls of active or inactive are those of the source. No stated cut-off is given here; in the data, active means growth inhibition above about 70%; inactive means the rest.

Regarding `O=C1/C(=C/c2ccc(Cl)cc2)CCC1CNc1ccc(Cl)cc1` (stereo unspecified), the growth inhibition was 17.1% in assay [1]; 0.25% in assay [2]; -15.6% in assay [3]; -2.8% in assay [4]; -16.2% in assay [5]; -43.1% in assay [6].

Regarding `CC(=O)OCC1OC2OC(C)(C)OC2C2OC(C)(C)OC12` (stereo unspecified), the growth inhibition in assay [1] is -13.5%; in assay [2], 5.35%; in assay [3] it was 19.2%; in assay [4], -4.65%; in assay [5] it was -7.65%; in assay [6] it was -12.8%.

For the compound `CC(C)OC(=S)Nc1ccc(Cl)c(COC(C)(C)C)c1`, the growth inhibition in assay [1] was -5.8%; in assay [2], -16.2%; in assay [3], -4.65%; in assay [4] it was 7.6%; in assay [5] it was -10.1%; in assay [6] it was -7.4%.

As to `CN1CCCC1c1cccnc1.O=C(O)c1ccccc1O.O=C([O-])c1ccccc1[OH2+].O=C([O-])c1ccccc1[OH2+].[Mn+2]` (stereo unspecified), the growth inhibition in assay [1] is -3.05%; in assay [2], -0.4%; in assay [3], -24.7%; in assay [4], -30.7%; in assay [5] it was -29%; in assay [6] it was 4.15%.

In the case of `COc1ccc([N+](=O)[O-])cc1NC(=S)NC(=O)c1cccc(Br)c1`, the growth inhibition in assay [1] is -8.6%; in assay [2] it was 4.2%; in assay [3], -0.1%; in assay [4], -63.6%; in assay [5], 3.7%; in assay [6], 1.55%.

Take `CC1c2[nH]c3ccccc3c2CC1C(=O)O` (stereo unspecified): the growth inhibition in assay [1] is 10.3%; in assay [2], 12.6%; in assay [3] it was 5.25%; in assay [4] it was -13.2%; in assay [5], -9.8%; in assay [6], -5.35%.

On to `COc1cc2c(cc1OC)-c1ccc3cc4c(cc3c1N(C)C2)OCO4`, for which the growth inhibition was -3.8% in assay [1]; -36.6% in assay [2]; 9.8% in assay [3]; -4.65% in assay [4]; -12.7% in assay [5]; -2.65% in assay [6].

Turning to `Cc1cc2nn(C3CCCCO3)nc2cc1C` (stereo unspecified), the growth inhibition in assay [1] is 1.75%; in assay [2] it was -20.4%; in assay [3] it was -21.6%; in assay [4], -25.4%; in assay [5] it was 8.05%; in assay [6], -46.8%.

For the compound `COc1ccc(OC(=O)Nc2cccc(C(C)=O)c2)cc1`, the growth inhibition in assay [1] was 8.35%; in assay [2], 42.3%; in assay [3], 9.9%; in assay [4], 1.8%; in assay [5], 22.1%; in assay [6], 3.15%.

For `Cc1ccccc1OCC(C)OC(N)=O` (stereo unspecified), the growth inhibition in assay [1] was 6.1%; in assay [2], -11.4%; in assay [3], 2.1%; in assay [4], -16.4%; in assay [5] it was 7%; in assay [6], 6.15%.

Regarding `O=C(O)CCC1(C(=O)O)NCCc2c1[nH]c1ccccc21` (stereo unspecified), the growth inhibition is 8.1% in assay [1]; 11.8% in assay [2]; 5.1% in assay [3]; 8.55% in assay [4]; 7.9% in assay [5]; 12.6% in assay [6].

Take `Cc1cccc(C(=O)OCCBr)c1`: the growth inhibition is 27.1% in assay [1]; 3.95% in assay [2]; 13.7% in assay [3]; -28.4% in assay [4]; 9.9% in assay [5]; 10.9% in assay [6].

For `CNCCC(Oc1ccccc1OC)c1ccccc1` (stereo unspecified), the growth inhibition in assay [1] is 30.2%; in assay [2], 8.9%; in assay [3], -1.2%; in assay [4], 10.8%; in assay [5], 5.25%; in assay [6], 19.1%.

Consider `S=C(N/N=C/c1cccc2ccccc12)Nc1c(Cl)cccc1Cl`, for which the growth inhibition in assay [1] is 67.4%; in assay [2], 83.6% (active); in assay [3], 94.2% (active); in assay [4] it was 55.6%; in assay [5], 44.6%; in assay [6], 66.2%.

On to `OC1COC(c2ccccc2)OC1C(O)C1OC(c2ccccc2)OCC1O` (stereo unspecified), for which the growth inhibition is 5.3% in assay [1]; -3.8% in assay [2]; 12.2% in assay [3]; -38.9% in assay [4]; -8.2% in assay [5]; 10.7% in assay [6].

For `OCCN(CCO)c1ccc(-n2cnc3c(=S)nc[nH]c32)cc1`, the growth inhibition in assay [1] is -3.1%; in assay [2] it was -3%; in assay [3], 5.55%; in assay [4], -43.8%; in assay [5], 8.35%; in assay [6], -4.15%.

As to `COC(=O)CNc1cccc([N+](=O)[O-])c1`, the growth inhibition was -3.45% in assay [1]; 5.15% in assay [2]; -3.65% in assay [3]; -14.7% in assay [4]; -11.3% in assay [5]; -19.2% in assay [6].

As for `Cc1cccc(Oc2ccc(C(F)(F)F)cc2[N+](=O)[O-])c1C`, the growth inhibition in assay [1] is -32.2%; in assay [2], -2.15%; in assay [3], 2.55%; in assay [4] it was -45.4%; in assay [5] it was 45.3%; in assay [6], -15.2%.

As for `O=C1NC(CCl)(CCl)CO1`, the growth inhibition is 4.15% in assay [1]; 8.85% in assay [2]; -1.7% in assay [3]; 5.45% in assay [4]; -2.05% in assay [5]; 10.1% in assay [6].

In the case of `COc1ccc(C(c2cc3c(cc2O)OCO3)n2ccnc2)cc1` (stereo unspecified), the growth inhibition in assay [1] was 9.45%; in assay [2] it was 11.8%; in assay [3], 12.3%; in assay [4] it was -55.5%; in assay [5], 12.1%; in assay [6], 4.9%.

For `[N-]=[N+]=C1C(=O)NC(=O)N2C3OC(CO[C@@H]12)C(O)C3O` (stereo partly specified), the growth inhibition was -24.2% in assay [1]; -1.65% in assay [2]; -16.2% in assay [3]; 32.2% in assay [4]; -8.2% in assay [5]; -39% in assay [6].
